Screens (PubChem BioAssay)
Autophagy HCS: autophagy modulators in MEF cells, primary screen, imaging, high-content, MEF GFP-LC3. AID 463193, 2010. MEF GFP-LC3 puncta imaging; test concentration mostly 10 µM. 0.98% of 190,000 active. calls only at 10 µM (by protocol);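 active = percentage of spot-positive cells more than 3 SD above its plate mean, without a fluorescence outlier flag or 80% toxicity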;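 note: spot-positive cell cutoff set from DMSO-treated cells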
PTEN del growth: growth suppression of PTEN-null HCT116, primary screen, cell-based, CellTiter-Glo; HCT116 PTEN-null viability, 60 h; hits give low values; viability, % at 10 µM; 1.2% of 140,000 active; AID 827, 2007;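 active = viability at or below a set limit, 4 SD under the median of all tested compounds, cut at about 3.7% in these data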;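 note: PTEN knockout HCT116 line with beta catenin targeted HCT116 as companion control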
Lmaj promast: Leishmania major promastigote growth inhibition, primary screen; Leishmania major promastigotes, resazurin fluorescence viability; inhibition, % at 10 µM; 9% of 200,000 active; AID 1063, 2008; in the data active = inhibition above about 50%;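 note: promastigotes grown with compound for 44 hours at 28 °C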
bCat KO growth: primary screen for growth suppressors in beta-catenin knockout HCT116 cells (colon tumor, human). viability, % at 10 µM. 1.5% of 140,000 active. AID 818, 2007. HCT116 beta-catenin knockout viability, CellTiter-Glo, 60 h; hits give low values;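 active = viability at or under a set limit, the compound median less 4 SD, cut at about 6% in these data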;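 note: 0% = Hyamine 1622 control at 20 µM and 100% = untreated cell control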
Insulin prom inh: inhibitors of insulin promoter-driven GFP, primary screen, imaging, TRM-6 cells (human fetal islet line), eGFP reporter, cell count; reporter expression induced with tamoxifen; inhibition, % at 2 µM; 0.9% of 130,000 active;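 active = inhibition above the mean plus 3 SD, with well images judged a real hit on visual review, cut at about 60% in these data, passing the limit was not always enough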
Ins promoter up: insulin promoter activators in MIN6 cells, imaging, high-content screening, mouse beta cells; MIN6 insulin promoter-GFP reporter; hits give high values; 0.3% of 190,000 active; z-score at 5 µM;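 active = z-score above 3 at 5 µM with at least 500 cells counted in the well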
L major 1uM: Leishmania major promastigote growth inhibition, confirmation, 1 µM repeat of primary hits. shares compounds with Lmaj promast. L. major promastigote growth, resazurin fluorescence, 48 h. inhibition, % at 1 µM. 13% of 1,100 active. AID 1258, 2008;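 active = inhibition above about 50% in both repeat tests, limit read from the data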
An asterisk follows results filed as active. Rows were chosen to be rich in hits. Some 9.6% of all compounds tested hit in one or more screens of this group.

OC(CN1CCOCC1)c1ccc(F)cc1 (configuration not stated) was read as Autophagy HCS inactive, Lmaj promast 1 and Ins promoter up -0.21.
`CCOc1cc(/C=C2/C(=O)N(c3ccccc3)N=C2C)ccc1OC(=O)c1ccco1` gave Autophagy HCS inactive, PTEN del growth 93, Lmaj promast 1, bCat KO growth 112, Insulin prom inh 30 and Ins promoter up -0.21.
Screening N#Cc1c(N)nc(SCc2ccncc2)c(C#N)c1-c1cccs1 returned Autophagy HCS inactive, PTEN del growth 87, Lmaj promast 17, bCat KO growth 83, Insulin prom inh 26 and Ins promoter up -0.5.
`Cc1ccc2cc(/C=C(\C#N)C(N)=O)c(N3CCCCC3)nc2c1` gave Autophagy HCS inactive, PTEN del growth 27, Lmaj promast 42, bCat KO growth 43, Insulin prom inh 53 and Ins promoter up -0.84.
O=C(NCCC(c1ccccc1)c1ccccc1)c1ccc(Br)o1 was read as Autophagy HCS inactive, PTEN del growth 63, Lmaj promast 59*, bCat KO growth 63, Insulin prom inh 3, Ins promoter up -0.05 and L major 1uM -2.
Screening Cc1oc(C)c(C(=O)O)c1C(=O)O returned Ins promoter up -0.92.
CCN(CC(O)Cn1c2ccccc2c2ccccc21)S(=O)(=O)c1ccc(C)cc1 (configuration not stated) was read as Autophagy HCS inactive, PTEN del growth 58, Lmaj promast 100*, bCat KO growth 75, Insulin prom inh -29 and L major 1uM -10.
For O=C1CCC(c2ccccc2)=NN1 the results were Autophagy HCS inactive, Lmaj promast -1, Insulin prom inh -20 and Ins promoter up 0.49.
COc1ccc(CCNS(=O)(=O)c2cn(C)c(=O)n(C)c2=O)cc1 was read as Autophagy HCS inactive, PTEN del growth 106, Lmaj promast -8 and bCat KO growth 91.
`O=C(N/N=C/c1cc([N+](=O)[O-])ccc1Cl)c1cc(-c2ccccc2)nc2ccccc12` gave Ins promoter up -0.05.
Cc1ccc(C2=NNC(=O)C(c3ccc(Cl)cc3)C2)cc1 (configuration not stated) was read as Autophagy HCS inactive, PTEN del growth 101, Lmaj promast 70*, bCat KO growth 86, Ins promoter up -0.72 and L major 1uM -20.
`CC1=NC(C)(C)Cc2ccccc21` gave Autophagy HCS inactive, PTEN del growth 95, Lmaj promast -1, bCat KO growth 107, Insulin prom inh 16 and Ins promoter up 0.02.
For CCOC(=O)N1CCN(C(=O)c2ccc3c(c2)sc2nc(-c4ccccc4)cn23)CC1 the results were Autophagy HCS inactive, PTEN del growth 93, Lmaj promast 58*, bCat KO growth 87, Insulin prom inh -100, Ins promoter up -0.22 and L major 1uM 2.
For COc1ccc(-c2nc(N)n[nH]2)cc1 the results were Autophagy HCS inactive, PTEN del growth 100, Lmaj promast -3, bCat KO growth 100, Insulin prom inh 14 and Ins promoter up 0.43.
`O=C(Nc1ccccn1)c1cccc(S(=O)(=O)N2CCCCC2)c1` gave Autophagy HCS inactive, PTEN del growth 97, Lmaj promast 5, bCat KO growth 78, Insulin prom inh -10 and Ins promoter up -0.49.
O=C(O)c1ccccc1C1Nc2ccccc2C(=O)N1CCCN1CCOCC1 (configuration not stated) was read as Ins promoter up 0.38.
CC1=Nc2ccccc2/C1=C/c1sc(=N)n(-c2nccs2)c1O was read as Autophagy HCS active, PTEN del growth 2.3*, Lmaj promast 100*, bCat KO growth 3.9*, Insulin prom inh -49, Ins promoter up 1.1 and L major 1uM -2.
`Cc1ccccc1NC1=C/C(=N\S(=O)(=O)c2cccs2)c2ccccc2C1=O` gave Autophagy HCS inactive, PTEN del growth 1.9*, Lmaj promast 100*, bCat KO growth 1.5*, Insulin prom inh -35, Ins promoter up inconclusive and L major 1uM 97*.
